Among the data in PubChem BioAssay (NCATS) are Potency values, retold here.

“And” between values parts separate entries of the source, which are not always exact repeats. Equal entries are not always repeated. Inconclusive results are not listed. Where a structure was tested more than once in an assay, its records may differ in their call. The source made the active and inactive calls. The call rests on the fitted dose curve; in most records, active means well fitted curve in the direction sought with a large enough effect; inconclusive means small, poorly fitted or top-dose-only effect, or another doubt; inactive means no such curve, though single readings can be large; an effect the other way counts as inactive or inconclusive.

The nature of test [1]: Primary qHTS for inhibitors of nuclear receptor binding SET domain protein 2 (NSD2) in an isogenic RCH-ACV NSD2 p.E1099K mutant (9B) (AID 1645876).
Test [2] can be described thus: Primary qHTS for inhibitors of nuclear receptor binding SET domain protein 2 (NSD2) in an RCH-ACV wild type WT cells (2C) (AID 1645877). (In general: In qHTS, concentration-response curves come from the screen itself.)
Further: nearly all actives have a fitted effect of over 70% in size.
Potency means the concentration at half of the fitted maximal effect.

`CCNC(=O)CC1N=C(c2ccc(Cl)cc2)c2cc(OC)ccc2-n2c(C)nnc21` (stereo not given): the Potency is 9.34 µM (active) and inactive and 515 nM (active) in test [1]; 5.9 µM (active) and inactive and 409 nM (active) in test [2].

Consider `O=c1[nH]c2ccccc2n1C1CCN(Cc2ccc(-c3[nH]c4cc5ncnc5cc4nc3-c3ccccc3)cc2)CC1`, for which the Potency was 2.95 µM (active) in test [1] and 5.25 µM (active) in test [2].

Take `Nc1ccc(N=Nc2ccccc2)cc1`: the Potency in test [1] was 6.11 µM (active); in test [2], 6.86 µM (active).

As for `CC1(N2CCC(n3c([C@@H]4CCCNC4)nc4ccccc43)CC2)CCCCCCC1`, the Potency is 8.17 µM (active) and 14.8 µM (active) in test [1]; 7.28 µM (active) and 13.2 µM (active) in test [2].

For the compound `Cc1cc(O)ccc1Cl`, the Potency result in test [1] and in test [2] was “inactive” throughout.

As to `C[C@](O)(COc1ccc(C#N)cc1)C(=O)Nc1ccc(C#N)c(C(F)(F)F)c1`, the Potency in test [1] and in test [2] was 20.9 µM (active) each time.

On to `CSCC[C@@H](NC(=O)[C@@H](Cc1ccccc1)NC(=O)CNC(=O)CNC(=O)[C@@H](N)Cc1ccc(O)cc1)C(=O)O`, for which the Potency result in test [1] and in test [2] was “inactive” each time.

With `CCCC[N+]1(C)[C@H]2CC(OC(=O)[C@H](CO)c3ccccc3)C[C@H]1[C@H]1O[C@H]12` (stereo not given in full), the Potency result in test [1] and in test [2] was “inactive” in each case.

With `COC(C)(C)CCCC(C)C/C=C/C(C)=C/C(=O)OC(C)C` (stereo not given), the Potency entry in test [1] and in test [2] was “inactive” in each case.

Regarding `O=C(Oc1ccc([N+](=O)[O-])cc1)N1CCN(Cc2cccc(Oc3ccccc3)c2)CC1`, the Potency result in test [1] and in test [2] was “inactive” throughout.

Take `CC(=O)N(C)c1cccc(-c2ccnc3c(C(=O)c4cccs4)cnn23)c1`: the Potency entry in test [1] is “inactive”.

As for `c1ccc2c(CN3CCNCC3)cccc2c1`, the Potency result in test [1] and in test [2] was “inactive” throughout.

`CCN1C[C@]2(OC(=O)c3ccccc3NC(C)=O)CC[C@H](OC)[C@@]34[C@H]5CC6[C@@H](OC)C[C@](O)(C(C[C@@H]23)[C@@H]14)[C@@]5(O)[C@@H]6OC`: the Potency result in test [1] and in test [2] was “inactive” each time.

Consider `CC(C)Oc1cccc(NC(=O)c2ccccc2C(F)(F)F)c1`, for which the values for the Potency in test [1] and in test [2] were 21.7 µM (active) and 24.3 µM (active), respectively.

On to `O=[N+]([O-])/N=C1\NCCN1Cc1ccc(Cl)nc1`, for which the Potency result in test [1] and in test [2] was “inactive” throughout.

Turning to `CC1=C(O)C(=O)C=C2C1=CC=C1[C@@]2(C)CC[C@@]2(C)[C@@H]3C[C@](C)(C(=O)O)CC[C@]3(C)CC[C@]12C`, the Potency in test [1] was 1.48 µM (active); in test [2] it was 1.66 µM (active).

For the compound `CN1[C@H]2CC(O)C[C@H]1[C@H]1O[C@H]12` (stereo not given in full), the Potency result in test [1] and in test [2] was “inactive” throughout.

Take `O=C1C=CC[C@@H]2[C@H]3CCCN4CCC[C@@H](CN12)[C@@H]34`: the Potency result in test [1] and in test [2] was “inactive” throughout.

Take `CCC(=O)O[C@@H]1C=C2CCC3C(CCC4(C)C3CC[C@@H]4OC(=O)CC)C2CC1` (stereo not given in full): the Potency result in test [1] was “inactive”.

As for `COc1ccc2c(c[n+](C)c3c4cc5c(cc4ccc23)OCO5)c1OC`, the Potency entry in test [1] and in test [2] was “inactive” throughout.

Regarding `C#CC1(O)CCC2C3CCC4=CC(=O)CCC4(C)C3CCC21C` (stereo not given), the Potency result in test [1] and in test [2] was “inactive” throughout.

For the compound `O=C(O)COc1ccccc1`, the Potency result in test [1] and in test [2] was “inactive” in each case.

Regarding `CN[C@@H]1Cc2cccc3[nH]c(=O)n(c23)C1`, the Potency result in test [1] and in test [2] was “inactive” throughout.

Consider `CN(C)NC(=O)CCC(=O)O`, for which the Potency entry in test [1] and in test [2] was “inactive” each time.

In the case of `COC(=O)c1cncn1C(C)c1ccccc1` (stereo not given), the Potency result in test [1] and in test [2] was “inactive” each time.

With `O=C(N[C@@H](COc1ccc2[nH]c(=O)[nH]c2c1)c1ccccc1)c1cccn(Cc2ccc(F)c(F)c2)c1=O`, the Potency in test [1] is 1.63 µM (active); in test [2] it was 4.17 µM (active).

Take `CC(O)CN1CCN(CC(=O)[O-])CCN(CC(=O)[O-])CCN(CC(=O)[O-])CC1.[Gd+3]` (stereo not given): the Potency result in test [1] and in test [2] was “inactive” each time.

With `Cc1ccc(Cl)c(O)c1`, the Potency entry in test [1] and in test [2] was “inactive” each time.

`CC(C)[C@]12O[C@H]1[C@@H]1O[C@]13[C@]1(O[C@H]1C[C@H]1C4=C(CC[C@@]13C)C(=O)OC4)[C@@H]2O`: the Potency is 18.3 nM (active) and 23.5 nM (active) in test [1]; 12.9 nM (active) and 18.6 nM (active) in test [2].

In the case of `CCN1CCN(C(=O)Cc2ccc(Nc3ncc(F)c(Nc4ccc(C(=O)Nc5ccccc5Cl)cc4)n3)cc2)CC1`, the Potency in test [1] is 2.31 µM (active) and 2.63 µM (active); in test [2], 2.31 µM (active) and 2.35 µM (active).

`CC[C@@H](C(N)=O)N1CCCC1=O`: the Potency result in test [1] and in test [2] was “inactive” in each case.

With `Clc1ccccc1C(c1ccccc1)(c1ccccc1)n1cccn1`, the Potency entry in test [1] and in test [2] was “inactive” each time.

With `O=C(Nc1ccccc1-c1ccc(Cl)cc1)c1cccnc1Cl`, in test [1], the Potency result is “inactive”.

In the case of `O=C(N[C@H]1CN2CCC1CC2)c1ccc(Cl)cc1`, the Potency result in test [1] and in test [2] was “inactive” in each case.
